Source: PubChem (National Center for Advancing Translational Sciences (NCATS))
This is a sample that favours compounds with a hit; in the whole collection about 12% have one here.
Sfp inh – blocks B. subtilis Sfp PPTase activity. AID 1490. 3.5% of 310,000 active. Potency, µM, for inactives: largest response in the series, negative = inhibition, hits mostly inhibitors. Biochemical Sfp PPTase activity, qHTS. Q9F4F7;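 further: the enzyme is Sfp with the accession as filed and its product quenches rhodamine fluorescence; 0% = enzyme reaction without inhibitor and -100% = no enzyme wells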
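After 15 min at room temperature with compound, 15 nM Sfp received 5 uM rhodamine-CoA plus 12.5 uM BHQ-2-ybbR (50 mM Hepes pH 7.6, 10 mM MgCl2). Rate came from the fluorescence difference over 30 min, ex 525/em 598 nm.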
BAZ2B inh – inhibitors of human BAZ2B bromodomain. Q9UIF8. AlphaScreen BAZ2B-H3K14Ac peptide displacement. Potency, µM (series often up to 114 µM), without a hit: at the top dose activity change, negative = inhibition, most hits filed as inhibitors. 4.4% of 360,000 active. AID 504333; further: on the % scale 0 is the no-effect control and ±100 the full control effect; nearly all actives have a fitted effect of over 60% in size
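BAZ2B 50 nM plus b-H3(5-23)K14Ac 50 nM, PBS pH 7.4/0.01% Tween-20, 30 min RT; compound added (max 110 uM), 30 min RT; streptavidin donor/Ni-chelate acceptor beads 10 ug/mL final, 20 min dark; AlphaScreen read.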
JMJD2A Tudor – blocks the human JMJD2A Tudor domain; O75164; AlphaScreen JMJD2A-Tudor / H3K4me3 peptide binding; Potency, µM (series often up to 114 µM), for the others: at the highest dose activity change, negative = inhibition, usual class: inhibitors; 4.4% of 390,000 active; further: on the % scale 0 is the no-effect control and ±100 the full control effect; nearly all actives have a fitted effect of over 50% in size
G9a block – inhibitors of human histone lysine methyltransferase G9a. Q96KQ7. G9a H3K9 monomethylation, AlphaScreen, 2 h. Potency, µM (series often up to 102 µM), inactives show at the top dose activity, negative = inhibition, most hits filed as inhibitors. 8.8% of 350,000 active. AID 504332; further: on the % scale 0 is the no-effect control and ±100 the full control effect; nearly all actives have a fitted effect of over 75% in size
Target sequence (Q96KQ7 913-1193 limits assumed): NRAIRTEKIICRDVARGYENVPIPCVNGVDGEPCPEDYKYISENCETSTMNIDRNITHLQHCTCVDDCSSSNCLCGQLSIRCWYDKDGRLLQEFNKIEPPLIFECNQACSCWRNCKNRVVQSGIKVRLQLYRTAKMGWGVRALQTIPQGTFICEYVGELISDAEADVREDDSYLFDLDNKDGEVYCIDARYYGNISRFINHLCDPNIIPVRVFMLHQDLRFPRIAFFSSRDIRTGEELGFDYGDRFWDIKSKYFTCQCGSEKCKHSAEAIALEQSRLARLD
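G9a (20 nM) was preincubated 15 min with compound, then reacted 2 h at room temperature with 500 nM biotin-H3K9 peptide and 20 µM SAM. Monomethyl-H3K9 detected by AlphaScreen using anti-H3K9me1 antibody.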
HP1b chromo inh – HP1-beta chromodomain-methylated histone interaction inhibition; 0.56% of 390,000 active; P83916; AID 540317; AlphaScreen HP1-beta / biotin-H3K9me3 peptide binding; Potency, µM (highest dose often 114 µM), for inactives: at the highest dose activity change, negative = inhibition, usual class: inhibitors; further: nearly all actives have a fitted effect of over 70% in size
Target sequence (P83916 whole entry, looked up): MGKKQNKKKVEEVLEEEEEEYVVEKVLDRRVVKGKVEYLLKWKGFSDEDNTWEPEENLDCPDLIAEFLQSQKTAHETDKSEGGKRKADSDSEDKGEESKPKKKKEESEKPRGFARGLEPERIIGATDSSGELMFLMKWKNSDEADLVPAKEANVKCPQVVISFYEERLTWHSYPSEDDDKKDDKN
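AlphaScreen: HP1-beta (50 nM) preformed 30 min with biotin-H3(1-18)K9me3 peptide (50 nM) in PBS pH 7.4, 0.01% Tween-20. Compound added for 30 min at RT, then streptavidin donor/nickel chelate acceptor beads (10 ug/mL) for 30 min.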
The depositor's hits bear a star; u = inconclusive; x = not tested or not shown; ! = a repeat was not active; [ ] = dose if it differs, or a comment. The call rests on the fitted dose curve; in most records, active means well fitted curve in the direction sought with a large enough effect; inconclusive means small, poorly fitted or top-dose-only effect, or another doubt; inactive means no such curve, though single readings can be large; an effect the other way counts as inactive or inconclusive. Potency means the concentration at half of the fitted maximal effect.

SMILES	Sfp inh	BAZ2B inh	JMJD2A Tudor	G9a block	HP1b chromo inh
CCc1noc(C)c1C(=O)Nc1nc(-c2ccc(Cl)cc2Cl)c(C)s1	9%	6%	3%	-18%	-12%
N[C@@H](C(=O)O)c1ccc(C(=O)O)cc1	4%	x	x	x	x
COc1ccc(-c2noc(N(c3nc(-c4ccc(OC)c(OC)c4)no3)c3ccccc3OC)n2)cc1OC	x	-6%	-2%	-21%[59 µM]	36%
O=C(CSc1ccccn1)Nc1ccc2c(c1)C(=O)c1ccccc1C2=O	-27%	50µM*	50µM*	u	-21%
COc1ccc(Cn2c(=O)sc3ccccc3c2=O)cc1	-5%	65%	116%	133%	118%[57 µM]
FC(F)(F)c1ccccc1CNCc1ccc2c(c1)OCO2	-19%	u	20µM*	-63%	u
N#Cc1nc(COc2ccc(Cl)cc2Cl)oc1N1CCOCC1	-17%	45µM*	u	u	-39%
COc1ccc(C(=O)NCCNc2ccc([N+](=O)[O-])cc2)cc1OC	13%	9%	0%	-9%	34%
Cc1cccc(NC(=S)N2CCn3cccc3C2c2cccnc2)c1 (centres undefined)	1%	u	-30%	50µM*	-10%
CC(=O)Nc1cccc(NC(=O)COc2ccc3c(c2)CCC3)c1	x	-5%	-14%	-9%[12.7 µM]	22%
COc1ccc(/C=C/C(=O)NCC(=O)N=Nc2c(O)[nH]c3ccc([N+](=O)[O-])cc23)cc1	4%	79µM*	u	u	3%
CCN1C(=O)/C(=C2/Sc3ccccc3N2CC)SC1=S	-4%	-8%	-4%	x	31%
COc1ccc(NC(=O)c2c3c(nc4ccccc24)CCC3)cc1S(=O)(=O)N1CCOCC1	14%	50µM*	u	u	-30%
c1ccc(Cn2nnc3c(Nc4ccc5c(c4)OCO5)nc(C4CC4)nc32)cc1	89µM*	u	-35%	-18%[59 µM]	7%
COc1ccc(CNC(=O)CCNS(=O)(=O)c2ccc(Br)s2)cc1	8%	8%	79µM*	-13%	-2%
CCc1ccccc1OC[C@@H](O)CN[C@H]1CCCc2ccccc21	50µM*	u	40µM*	4µM*	9%
O=C(O)c1cc(S(=O)(=O)O)cc(Nc2c3ccccc3nc3ccccc23)c1O	u	u	u	18µM*	u
O=C(COc1ccc(Cl)cc1)NNC(=O)c1ccc(=O)[nH]c1	x	x	-8%	x	34%
CCOc1ccc(NC(=S)Nc2cccnc2)cc1	u	-14%	-10%	45µM*	-9%
Cc1sc2ncnc(N3CCC(C(=O)Nc4cc(S(C)(=O)=O)ccc4Cl)CC3)c2c1C	x	1%	-4%	-36%	42%
C=CCNCCOc1ccc(C)cc1[N+](=O)[O-]	-12%	40µM*	50µM*	x	u
CC(=O)Nc1ccc(N=NC2C(=O)N(C(N)=S)N=C2C)cc1 (centres undefined)	u	-17%	-22%	79µM*	18%
CCN1CCN(CC(O)COC(C)C)CC1 (centres undefined)	-6%	0%	-14%	50µM*	-4%
CCOC(=O)c1c(Nc2ccc(C)cc2)nnc(-c2ccccc2)c1-c1ccccc1	x	u	u	2.2µM*	-18%
CN(C)c1ccc(O)c2c1CC1CC3C(N(C)C)C(=O)C(C(N)=O)=C(O)[C@@]3(O)C(=O)C1=C2O (some centres undefined)	x	x	8.9µM*	x	3%
SMILES	Sfp inh	BAZ2B inh	JMJD2A Tudor	G9a block	HP1b chromo inh
Cc1cc(C(=O)CN2C(=O)NC(CC(C)C)C2=O)c(C)n1-c1ccccc1F (centres undefined)	3%	u	-10%[57.1 µM]	50µM*	38%
CCn1c(CC(=O)Nc2ccc(C)c(Cl)c2)nnc1SCc1ccc(Cl)c(Cl)c1	-23%	-2%	-10%	12%	15%
Cc1ccc(CCN2C(=O)c3ccc(C(=O)O)cc3C2=O)cc1	3%	2%	-11%	5%[12.7 µM]	x
CN(C)c1ccc(O)c2c1C[C@@H]1C[C@H]3C(N(C)C)C(=O)C(C(N)=O)=C(O)[C@@]3(O)C(=O)C1=C2O (some centres undefined)	2%	x	x	-51%[2.33 µM]	x
CCOC(=O)c1cnc(-n2nc(C)cc2C)nc1Nc1cccc(C(=O)O)c1	7%	4%	89µM*	10µM*	31%
O=c1cc(-c2ccco2)oc2ccc(Cl)cc12	20%	4%	-11%	-18%[12.7 µM]	21%
COc1cccc(C(NC(=O)c2ccccc2F)NC(=O)c2ccccc2F)c1	u	8%	-9%	-4%	10%
C/C(=N\NC(=O)c1c[nH]c2ccccc12)c1ccco1	-7%	-9%	-23%	-27%	18%
COc1ccc(C2/C(=C(/O)c3ccc4c(c3)CC(C)O4)C(=O)C(=O)N2CCN2CCOCC2)cc1 (centres undefined)	8%	-3%	-16%	45µM*	8%
COc1cccc(-n2c(=O)c3ccccc3n(CC(=O)NCC3CCCO3)c2=O)c1 (centres undefined)	4%	6%	7%	-13%	31%
Cc1cccc(C(=O)Nc2ccc(C(=O)N/N=C/c3ccc(C)o3)cc2)c1	-12%	1%	-16%	u	28%
O=C(CSc1nnc(NC(=O)c2ccccc2F)s1)NCC1CCCO1 (centres undefined)	50µM*	-5%	u	14µM*	10%
Cc1n[nH]c(=O)c2c(NC(=O)CSc3nnc(-c4ccco4)n3C)oc(C)c12	x	-1%	-12%	u	44%
CCCCOP(=O)(OCCCC)C1(NS(=O)(=O)c2ccccc2)C=CC(=O)c2ccccc21 (centres undefined)	2%	-7%	u	1.8µM*	u
N#C/C(=C(/O)COc1ccc(Br)cc1)c1nnc2n1CCCCC2	6%	3%	-26%	-43%	35%
CCn1c(SCC(=O)Nc2nncs2)nnc1-c1ccco1	7%	4%	-3%	25%	35%
NC(=O)C1CCCN(C(=O)c2ccc(Cl)cc2)C1 (centres undefined)	4%	-1%	-18%	3%[12.7 µM]	17%
Cc1cccc(N2C(S)=C(C#N)C(=O)NC23CCCCC3)c1	79µM*	u	-18%	u	35%
CN(CCc1ccccn1)C1CC(=O)N(c2ccc(Cl)cc2)C1=O (centres undefined)	-17%	-4%	-22%	5µM*	48%
Cc1ccc2c(c1)C(=O)C(=O)N2CC1COc2ccccc2O1 (centres undefined)	-1%	u	u	50µM*	u
N#Cc1ccc(C(=O)OCC(=O)NC2CCCC2)cc1	17%	5%	-3%	45µM*	32%
CCCCOC(=O)CSC1=C(C#N)C(c2cccnc2)C(C(=O)OCC)=C(c2ccccc2)N1 (centres undefined)	10%	-16%	-12%	-27%	47%
S=c1[nH]nc(-c2ccc3ncccc3c2)n1-c1ccc2c(c1)OCCO2	79µM*	-16%	u	2.2µM*	1%
CCOC(=O)CSc1nnc(CNc2ccccc2Cl)n1-c1ccccc1	-2%	x	u	-9%[59 µM]	17%
COC(=O)c1ccc(NS(=O)(=O)c2ccc3[nH]c4c(c3c2)CCCCC4)cc1	x	-15%[57.1 µM]	u	u	-10%
CC1=C(C#N)C(=O)NC(=O)/C1=C\c1ccc(-c2cc(C)c(C)cc2[N+](=O)[O-])o1	50µM*	45µM*	56µM*	10µM*	u
COc1ccc(Cl)cc1Nc1nc(-c2cccnc2)cs1	-9%	u	-13%	x	26%
